This note sets out measurements from ChEMBL document CHEMBL4513146, “CO-ADD screening of Karazin Kharkiv National University (Ukraine) compounds”.

The Inhibition is the drop in the measured response relative to a control, in per cent.

Measured potencies and affinities stand elsewhere.

One experiment has as its system Klebsiella pneumoniae. To be noted: Concentration 32 ug.mL-1;; ASSAY_TEST Inhibition of Bacterial Growth; detection method Absorption (OD600); MEDIA CAMHB; plate type 384well; NBS; CORNING #3640; time 18 hr.
In another experiment the test system is Candida albicans. To be noted: Concentration 32 ug.mL-1; ASSAY_TEST Inhibition of Fungal Growth; detection method Absorption (OD530).
A further experiment deals with Cryptococcus neoformans. To be noted: Concentration 32 ug.mL-1; ASSAY_TEST Inhibition of Fungal Growth; detection method Resazurin; Absorption (OD600-OD570); plate type 384well; NBS; CORNING #3640. (In general: Resazurin is reduced to fluorescent resorufin, in cell work by metabolically active cells.)

As to `O=C(CSc1nnc2c(=O)n(-c3ccc(Br)cc3)ccn12)c1ccc(F)cc1`, the Inhibition with Klebsiella pneumoniae is recorded as 7.31%; with Candida albicans it was 5.26%; in the experiment on Cryptococcus neoformans, -8.48%.

Regarding `O=c1c2nnc(SCc3cccc(F)c3)n2ccn1-c1ccc(Br)cc1`, the Inhibition is listed as 8.43% with Klebsiella pneumoniae, 4.16% with Candida albicans and -10.68% in the experiment with Cryptococcus neoformans.

Take `COc1cccc(Oc2nccn3c(=O)n(CC(=O)Nc4ccc(C)cc4Cl)nc23)c1`: the Inhibition is listed as 11.4% in the experiment with Klebsiella pneumoniae, 4.48% with Candida albicans and -10.48% in the experiment with Cryptococcus neoformans.

As for `CCCNC(=O)Cn1nc2n(Cc3ccco3)c(=O)c3sccc3n2c1=O`, the Inhibition with Klebsiella pneumoniae is 8.71%; with Candida albicans, 5.01%; in the experiment on Cryptococcus neoformans, -16.3%.

Take `CSc1cccc(NC(=O)Cn2nc3ccc(-c4ccc(C)c(C)c4)nn3c2=O)c1`: the Inhibition in the experiment on Klebsiella pneumoniae is listed as -6.08%; in the experiment with Candida albicans it was 28.21%; in the experiment with Cryptococcus neoformans, -10.99%.

For the molecule `COC(=O)c1ccccc1NC(=O)Cn1nc2c3sc(N4CCCC4)nc3ncn2c1=O`, the figures for the Inhibition in the experiment on Klebsiella pneumoniae, in the experiment with Candida albicans and in the experiment with Cryptococcus neoformans were 7.53%, 3.62% and -7.62%, respectively.

Turning to `CCCCOc1ccc(-c2cc3c4nnc(SCC(=O)Nc5ccc(C)c(C)c5)n4ccn3n2)cc1`, the values for the Inhibition in the experiment on Klebsiella pneumoniae, in the experiment on Candida albicans and with Cryptococcus neoformans were 4.46%, -1.19% and -6.11%, respectively.

With `Cc1cccc(NC(=O)Cn2nc3c4cc(-c5ccc(F)cc5)nn4ccn3c2=O)c1C`, the Inhibition with Klebsiella pneumoniae is given as 6.39%; in the experiment with Candida albicans, 16.67%; in the experiment with Cryptococcus neoformans, -22.65%.

Regarding `Cc1ccccc1N1CCN(c2nccn3c(=O)n(CC(=O)NCc4ccc(Cl)cc4)nc23)CC1`, the Inhibition with Klebsiella pneumoniae is reported as 7.17%; in the experiment on Candida albicans, 45.71%; in the experiment with Cryptococcus neoformans, -4.38%.

For the molecule `COc1ccccc1NC(=O)Cn1nc2n(CCCOC(C)C)c(=O)c3ccccc3n2c1=O`, the results for the Inhibition in the experiment on Klebsiella pneumoniae, with Candida albicans and in the experiment with Cryptococcus neoformans were 12.77%, 2.2% and -35.55%, respectively.

As for `COc1ccc(NC(=O)CSc2nnc3c(=O)n(-c4ccc(Br)cc4)ccn23)cc1`, the Inhibition was 8.82% in the experiment with Klebsiella pneumoniae, 5.75% in the experiment on Candida albicans and -12.25% in the experiment on Cryptococcus neoformans.

Take `COc1cccc(Sc2nc3ccccc3n3c(=O)n(CC(=O)Nc4cc(C)cc(C)c4)nc23)c1`: the Inhibition in the experiment with Klebsiella pneumoniae is 4.15%; in the experiment with Candida albicans, 5.74%; with Cryptococcus neoformans, -11.67%.

With `COc1ccc(NC(=O)C(C)Sc2nnc3c(=O)n(-c4ccccc4)ccn23)cc1` (stereo not given), the Inhibition in the experiment on Klebsiella pneumoniae is listed as 12.19%; in the experiment with Candida albicans, 1.79%; in the experiment on Cryptococcus neoformans, -7.55%.

Turning to `Cc1ccc(-c2cc3c4nnc(CCC(=O)NCc5ccc(F)c(Cl)c5)n4ccn3n2)cc1C`, the Inhibition is recorded as 10.99% in the experiment with Klebsiella pneumoniae, 2.11% with Candida albicans and -43.73% in the experiment on Cryptococcus neoformans.

Consider `Cc1ccc(-c2cc3c4nnc(SCC(=O)Nc5ccc(C#N)cc5)n4ccn3n2)cc1`, for which the Inhibition in the experiment on Klebsiella pneumoniae is 4.89%; in the experiment with Candida albicans it was 0.36%; with Cryptococcus neoformans, -27.44%.

Consider `COc1ccc(NC(=O)Cn2nc3ccc(-c4ccccc4)nn3c2=O)cc1`, for which the Inhibition in the experiment on Klebsiella pneumoniae is given as 5.42%; in the experiment on Candida albicans, 2.69%; in the experiment on Cryptococcus neoformans, -8.43%.

Regarding `COc1ccc(-c2cc3c4nnc(CCC(=O)NCCc5ccccc5)n4ccn3n2)cc1`, the Inhibition is reported as 3.81% in the experiment with Klebsiella pneumoniae, 3.45% in the experiment with Candida albicans and -16.37% with Cryptococcus neoformans.

Regarding `CCc1ccc(N(Cc2cccc(OC)c2)S(=O)(=O)c2cccn3c(C)nnc23)cc1`, the results for the Inhibition in the experiment on Klebsiella pneumoniae, in the experiment with Candida albicans and in the experiment on Cryptococcus neoformans were -1.7%, -0.37% and -7.84%, respectively.

Regarding `CC(C)Sc1ccc2nn(CC(=O)Nc3ccccc3F)c(=O)n2n1`, the results for the Inhibition in the experiment with Klebsiella pneumoniae, in the experiment on Candida albicans and with Cryptococcus neoformans were 9.69%, 2.46% and -3.85%, respectively.

Consider `O=S(=O)(c1ccc2nncn2c1)N(Cc1cccc(F)c1)c1ccc2c(c1)OCCO2`, for which the Inhibition with Klebsiella pneumoniae is listed as 10.4%; in the experiment with Candida albicans it was 1.26%; in the experiment on Cryptococcus neoformans, -5.06%.

On to `O=C(Cn1nc2ccc(SCc3ccc(Cl)cc3)nn2c1=O)NCc1ccc2c(c1)OCO2`, for which the Inhibition is -1.27% with Klebsiella pneumoniae, 13.27% in the experiment with Candida albicans and -15.83% with Cryptococcus neoformans.

`Cc1ccccc1CN(c1cccc(F)c1)S(=O)(=O)c1ccc2nncn2c1`: the Inhibition in the experiment with Klebsiella pneumoniae was 6.25%; in the experiment with Candida albicans it was 3.9%; with Cryptococcus neoformans, -4.05%.

For the molecule `N#Cc1ccc(NC(=O)Cn2nc3c(SCc4ccc(Cl)cc4)nccn3c2=O)cc1`, the Inhibition with Klebsiella pneumoniae is listed as 12.55%; in the experiment on Candida albicans, 4.94%; in the experiment with Cryptococcus neoformans, -19.24%.

Turning to `Cc1cc(C)cc(Nc2nc(C)cc3nn(CC(=O)Nc4ccccc4)c(=O)n23)c1`, the Inhibition in the experiment with Klebsiella pneumoniae was 9.53%; in the experiment on Candida albicans, 4.6%; in the experiment on Cryptococcus neoformans, -8.58%.

As for `CCC(C)NC(=O)c1ccc2c(=O)n(C3CC3)c3nn(CC(=O)NC(C)C)c(=O)n3c2c1` (stereo not given), the results for the Inhibition with Klebsiella pneumoniae, with Candida albicans and in the experiment with Cryptococcus neoformans were 17.09%, -1.34% and -38.88%, respectively.

As for `Cc1nnc2c(=O)n(CC(=O)Nc3ccccc3Cl)c3ccccc3n12`, the Inhibition with Klebsiella pneumoniae is 0.78%; in the experiment on Candida albicans, 1.36%; with Cryptococcus neoformans, -5.67%.

As to `CC(C)c1nnc2c(SCC(=O)Nc3ccc(Br)cc3)nc3ccccc3n12`, the figures for the Inhibition in the experiment with Klebsiella pneumoniae, in the experiment with Candida albicans and in the experiment with Cryptococcus neoformans were 6.82%, 0.48% and 0.69%, respectively.

Turning to `Cc1nnc2c(S(=O)(=O)N(Cc3cccc(F)c3)c3ccc(C(C)C)cc3)cccn12`, the Inhibition in the experiment on Klebsiella pneumoniae is reported as 9.6%; in the experiment with Candida albicans it was 6.76%; with Cryptococcus neoformans, -6.4%.

On to `Cc1[nH]c2ccccc2c1C(=O)CSc1nnc2c(=O)n(-c3ccc(Br)cc3)ccn12`, for which the values for the Inhibition with Klebsiella pneumoniae, with Candida albicans and in the experiment on Cryptococcus neoformans were 4.84%, 1.31% and -12.52%, respectively.

Consider `Cc1ccc(NC(=O)Cn2nc3ccc(-c4ccc(Cl)cc4)nn3c2=O)cc1`, for which the results for the Inhibition in the experiment on Klebsiella pneumoniae, in the experiment on Candida albicans and in the experiment on Cryptococcus neoformans were 3.71%, 1.61% and -4.05%, respectively.
